{"source": "ChEMBL document CHEMBL5308541", "about": "“MAIP: An Open-Source Tool to Enrich High-Throughput Screening Output and Identify Novel, Druglike Molecules with Antimalarial Activity” (ACS Med Chem Lett, 2023)", "note": "The whole screen tested about 150,000 compounds, of which about 540 (0.36%) showed an effect of 50% or more. The sample holds strong results, similar compounds and a random draw of the others, so the mix is not that of the screen."}
{"test_system": "Plasmodium falciparum", "test": "Primary screen in NF54 nanoGlo assay, in single point, at 2uM, 72h; a lower Z score goes with more inhibition", "type": "functional, Erythrocyte", "details": "timepoint 72 hour", "units": {"% Inhibition": "%"}}
{"smiles": "Cc1ccc(-c2cc(C(=O)N[C@H]3CCCN(C4CCN(C)CC4)C3)n[nH]2)s1", "% Inhibition": 5, "Z score": -0.79}
{"smiles": "CN1CCC(N2CCC(NC(=O)c3ccncn3)CC2)CC1", "% Inhibition": -17, "Z score": 2.56}
{"smiles": "Cc1ccc(-c2cc(C(=O)NC3CCN(C4CCN(C)CC4)CC3)n[nH]2)cc1C", "% Inhibition": 95, "Z score": -16.77}
{"smiles": "CCc1oc2ccccc2c1CNC[C@H](O)c1ccc(Cl)cc1", "% Inhibition": 98, "Z score": -19.37}
{"smiles": "Cn1cc(CNC[C@H](O)c2ccc(F)c(F)c2)c(-c2cc3ccccc3o2)n1", "% Inhibition": 19, "Z score": -3.4}
{"smiles": "C[C@](O)(CNS(=O)(=O)c1c[nH]c2ncccc12)C(c1ccccc1)c1ccccc1", "% Inhibition": 4, "Z score": -0.63}
{"smiles": "CN([C@@H](c1ccccc1)c1ccccc1Br)S(=O)(=O)c1c[nH]c2ncccc12", "% Inhibition": 60, "Z score": -11.93}
{"smiles": "C[C@@H](c1cccc(-c2cc(N3CCOCC3)nc(N)n2)c1)N1CCCC1", "% Inhibition": -1, "Z score": 0.25}
{"smiles": "Cc1ccc2[nH]cc(-c3cc(N4CCCCC4)ncn3)c2c1", "% Inhibition": 11, "Z score": -2.17}
{"smiles": "Cc1ccc2[nH]cc(-c3cc(N4CCOCC4)nc(N)n3)c2c1", "% Inhibition": 52, "Z score": -10.41}
{"smiles": "NC(=O)c1ccc(CNC(=O)NCC[C@H](O)c2ccccc2)o1", "% Inhibition": -10, "Z score": 1.46}
{"smiles": "CC(C)(O)C#Cc1ccc(CN(CC2CCN(C3CCCC3)CC2)C[C@H]2CCCO2)cc1", "% Inhibition": -11, "Z score": 1.92}
{"smiles": "CC(C)N1CCN(CCCN2CCN(C)C3(CCCCC3)C2)CC1", "% Inhibition": 3, "Z score": -0.69}
{"smiles": "Cc1cc(N2CCC(N(C)Cc3ncc(-c4ccccc4C)o3)CC2)nc(C)n1", "% Inhibition": -3, "Z score": 0.66}
{"smiles": "CN1CCC(Oc2ccc(NC(=O)c3cn4ccnc4s3)cn2)CC1", "% Inhibition": 90, "Z score": -15.87}
{"smiles": "CN1CCC(Oc2ccc(NCc3ccc(N(C)C)nc3)cn2)CC1", "% Inhibition": -17, "Z score": 3.56}
{"smiles": "CN1CCC(CNC2CC3CC(C2)N(C(=O)OC(C)(C)C)C3)CC1", "note": "(centres undefined)", "% Inhibition": 72, "Z score": -15.46}
{"smiles": "COc1cc2nc(-c3cc(Cl)c(O)cc3C)nc(N)c2cc1OC", "% Inhibition": 2, "Z score": -0.41}
{"smiles": "COc1cc2nc(-c3ccc(F)c4cccnc34)nc(N)c2cc1OC", "% Inhibition": 96, "Z score": -14.63}
{"smiles": "COc1ccnc(CN2CC[C@H](Nc3ncccn3)C2)c1OC", "% Inhibition": -5, "Z score": 0.75}
{"smiles": "Cc1nc(C)c(C)c(N2CC(OCc3ccccc3)C2)n1", "% Inhibition": -11, "Z score": 1.9}
{"smiles": "COc1ccc2c(N3CC[C@H](CN4CCCC4)C3)ccnc2c1", "% Inhibition": 91, "Z score": -15.93}
{"smiles": "CN1CCN(C[C@H]2CCCN(C(=O)c3ccnc4ccccc34)C2)CC1", "% Inhibition": 5, "Z score": -1.03}
{"smiles": "COCC1CCN(c2ccnc3cc(F)ccc23)CC1", "% Inhibition": 7, "Z score": -1.37}
{"smiles": "CN1CCN(CC2CCN(c3ccnc4ccccc34)CC2)CC1", "% Inhibition": 98, "Z score": -16.96}
{"smiles": "COc1ccc2nccc(N3CCC(O)CC3)c2c1", "% Inhibition": 5, "Z score": -0.83}
{"smiles": "c1ccc(CN2CCC[C@H](CNC3CCN(c4ccc5c(c4)OCO5)CC3)C2)cc1", "% Inhibition": 14, "Z score": -2.53}
{"smiles": "CC1(N2CCC2)CCC(NC[C@H]2CCN(Cc3ccccc3)C2)CC1", "note": "(some centres undefined)", "% Inhibition": 73, "Z score": -12.59}
{"smiles": "CC(=O)N1CCC(CNC2CCC(C)(N3CCCC3)CC2)CC1", "note": "(centres undefined)", "% Inhibition": -10, "Z score": 1.74}
{"smiles": "Nc1ccnc2ccc(-c3ccc(C(=O)NCC4CCOCC4)cc3)cc12", "% Inhibition": 83, "Z score": -16.44}
{"smiles": "OC1CN(c2ccnc3ccccc23)CCC1N1CCN(c2ccccn2)CC1", "note": "(centres undefined)", "% Inhibition": -7, "Z score": 1.2}
{"smiles": "CCCCN1CCC(NC(=O)c2c[nH]c3ncccc23)CC1", "% Inhibition": -8, "Z score": 1.66}
{"smiles": "O=C(NC1CCN(CCOc2ccc(Cl)cc2)CC1)c1c[nH]c2ccncc2c1=O", "% Inhibition": 94, "Z score": -14.22}
{"smiles": "CCCc1cc(NCC2(N3CCN(C)CC3)CCCCC2)n2nccc2n1", "% Inhibition": -3, "Z score": 0.64}
{"smiles": "CNc1cc([C@H]2C[C@@H](NC3CC(C)(C)NC(C)(C)C3)C2)ncn1", "% Inhibition": 11, "Z score": -1.95}
{"smiles": "CNc1nc(N[C@H]2CCCN(Cc3ccc(Cl)cc3)C2)nc2c1CCC2", "% Inhibition": 49, "Z score": -8.5}
{"smiles": "Cc1cc(N2CCC(N(C)Cc3ccc4nsnc4c3)CC2)nc(N)n1", "% Inhibition": 18, "Z score": -3.91}
{"smiles": "Cc1cc(N2CCC(NC3CCCC3Cc3ccc(F)cc3)CC2)nc(N)n1", "note": "(centres undefined)", "% Inhibition": 96, "Z score": -14.52}
{"smiles": "Cc1cc(N2CCC(NCc3ccc(C(F)(F)F)cc3F)CC2)nc(N)n1", "% Inhibition": 10, "Z score": -2.1}
{"smiles": "CN(C)c1ncc(CN2CCN(c3nsc4ccccc34)CC2)cn1", "% Inhibition": 5, "Z score": -0.94}
{"smiles": "O=C(Nc1cnc2c(c1)COCC2)c1cc2c(OC(F)(F)F)cccc2[nH]1", "% Inhibition": 93, "Z score": -14.17}
{"smiles": "CN(c1ccccc1)c1ccc(CN2CCN([C@H]3CCNC3)CC2)cc1", "% Inhibition": 68, "Z score": -13.59}
